# Sfp inh = blocks B. subtilis Sfp PPTase activity. Q9F4F7. Biochemical Sfp PPTase activity, qHTS. Potency, µM, without a hit: largest response in the series, negative = inhibition, hits mostly inhibitors. actives 3.5% (n = 310,000). AID 1490;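 also: the enzyme is Sfp with the accession as filed and its product quenches rhodamine fluorescence; 0% = enzyme reaction without inhibitor and -100% = no enzyme wells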
#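 After 15 min at room temperature with compound, 15 nM Sfp received 5 uM rhodamine-CoA plus 12.5 uM BHQ-2-ybbR (50 mM Hepes pH 7.6, 10 mM MgCl2). Rate came from the fluorescence difference over 30 min, ex 525/em 598 nm.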
# Tau fluor counter = counter-screen for tau fibril formation inhibitors | tau K18 P301L Alexa594 fluorescence, heparin fibrillization | Potency, µM (top dose mostly 57.7 µM), inactives show at the top dose activity change, negative = decrease | actives 0.93% (n = 280,000) | AID 1463; also: nearly all actives have a fitted effect of over 55% in size
#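 Human K18 P301L tau (15 uM unlabeled plus 0.24 uM Alexa 594-labeled, final) in 100 mM sodium acetate pH 7 was mixed with compound and 20 uM heparin and incubated 6 hr at 37 C.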
# VDR inh = vitamin D3 receptor (human) inhibition | P11473 | VDR-SRC2-3 peptide fluorescence polarization, 2 h | Potency, µM, inactives show max response, negative = inhibition, usual class: inhibitors | actives 0.93% (n = 400,000) | AID 504847
# Target sequence (P11473 whole entry, looked up): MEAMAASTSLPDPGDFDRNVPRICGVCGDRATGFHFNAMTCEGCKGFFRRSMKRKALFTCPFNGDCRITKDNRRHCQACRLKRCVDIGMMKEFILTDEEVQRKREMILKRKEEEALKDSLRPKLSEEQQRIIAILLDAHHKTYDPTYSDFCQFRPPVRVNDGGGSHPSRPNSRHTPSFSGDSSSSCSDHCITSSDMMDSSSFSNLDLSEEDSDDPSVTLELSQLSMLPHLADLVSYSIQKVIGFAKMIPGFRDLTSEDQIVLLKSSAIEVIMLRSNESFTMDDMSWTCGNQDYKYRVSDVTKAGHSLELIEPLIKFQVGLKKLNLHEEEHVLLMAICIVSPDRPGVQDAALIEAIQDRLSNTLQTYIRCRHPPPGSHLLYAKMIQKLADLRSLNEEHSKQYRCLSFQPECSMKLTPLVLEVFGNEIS
#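 Compounds are added to VDR with labelled SRC2-3 coactivator peptide and held 2 h at room temperature. Inhibition of the VDR–peptide interaction is then read as a change in fluorescence polarization.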
# Tau FP inhib = inhibitors of human tau fibril formation; actives 0.39% (n = 280,000); AID 1468; Potency, µM (titrated, usually from 57.7 µM), for inactives: at the highest dose activity, negative = inhibition, usual class: inhibitors; K18 P301L tau heparin fibrillization, Alexa594 FP, 6 h; also: nearly all actives have a fitted effect of over 55% in size
# Target sequence (P10636 561-689 P618L limits assumed): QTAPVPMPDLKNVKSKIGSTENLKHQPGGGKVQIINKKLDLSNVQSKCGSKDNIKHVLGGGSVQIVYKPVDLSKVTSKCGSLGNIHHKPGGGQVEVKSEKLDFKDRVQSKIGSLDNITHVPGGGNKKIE
#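 Human tau K18 […] P301L fragment, 15 uM unlabeled plus 0.24 uM Alexa 594-labeled tau (final), with compound and 20 uM heparin in 100 mM sodium acetate pH 7; 6 hr at 37 C, then Alexa 594 FP read.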
# PLK1 PBD inh = inhibitors of human PLK1 polo-box domain binding; actives 2.8% (n = 360,000); P53350; Plk1 PBD binding of FITC phosphopeptide, fluorescence polarization; Potency, µM, for the others: max response, negative = inhibition, hits mostly inhibitors; also: series mostly up to about 57 µM; nearly all actives have a fitted effect of over 65% in size
# Tau fibril ThT = tau fibrillization inhibition (ThT binding). P10636. recombinant tau K18 P301L (four-repeat tau fragment), heparin-induced fibrillization, ThT fluorescence. Potency, µM (series often up to 57.4 µM), without a hit: top-dose activity, negative = inhibition, usual class: inhibitors. actives 2.1% (n = 270,000). AID 1460; also: nearly all actives have a fitted effect of over 55% in size
#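 Heparin-induced fibrillization of the P301L-mutant K18 repeat-domain fragment of human tau was followed by ThT binding in quantitative high-throughput format.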
# TbPYK inh = confirmation of Trypanosoma brucei pyruvate kinase inhibitors; actives 67% (n = 890); Potency, µM (top dose mostly 76.9 µM), for the others: at the top dose activity change, negative = inhibition, actives largely listed as inhibitors; shares compounds with PLK1 PBD inh; recombinant TbPYK, Kinase-Glo ATP luminescence; also: nearly all actives have a fitted effect of over 70% in size
# TbPYK orthogonal = orthogonal confirmation of Trypanosoma brucei pyruvate kinase inhibitors | shares compounds with PLK1 PBD inh | recombinant TbPYK, ADP-Glo luminescence, 60 min | Potency, µM (top dose mostly 76.9 µM), for inactives: at the top dose activity change, negative = inhibition, usual class: inhibitors | actives 62% (n = 890) | AID 720584; also: nearly all actives have a fitted effect of over 75% in size
# Numbers without * were called inactive; i = inactive; ? = inconclusive; · = not tested or not shown; [ ] = remark or other dose. An excerpt weighted towards active compounds, which were near 6% of everything screened. Calls follow the shape of the dose curve; as a rule, active = well fitted curve in the direction sought with a large enough effect; inconclusive = small, poorly fitted or top-dose-only effect, or another doubt; inactive = no such curve, though single readings can be large; an effect the other way counts as inactive or inconclusive. Unless noted, % is scaled to controls: 0 for no effect and ±100 for the full control effect; potency is read from the fitted curve at half-maximal effect.
SMILES,Sfp inh,Tau fluor counter,VDR inh,Tau FP inhib,PLK1 PBD inh,Tau fibril ThT,TbPYK inh,TbPYK orthogonal
CC(C)C[C@H](NC(=O)[C@H](CCCCN)NC(=O)[C@H](CCCNC(=N)N)NC(=O)[C@H](C)NC(=O)[C@H](CO)NC(=O)[C@H](CCCCN)NC(=O)[C@H](CCCNC(=N)N)NC(=O)[C@H](C)NC(=O)CNC(=O)[C@@H](NC(=O)[C@H](Cc1ccccc1)NC(=O)CNC(=O)CNC(=O)[C@@H](N)Cc1ccccc1)[C@H](C)O)C(=O)N[C@@H](C)C(=O)N[C@@H](CC(N)=O)C(=O)N[C@@H](CCC(N)=O)C(=O)O,14%,4%,-1%,3%,·,2%,·,·
N#Cc1ccc(N=c2ssnc2Cl)cc1,8.9µM*,-17%,14µM*,?,1.3µM*,20µM*,7.1µM*,7.9µM*
CN(CC(=O)Nc1ccccc1Cl)C(=O)COC(=O)c1cnccn1,12%,·,-1%,·,-10%,·,·,·
CCOc1ccc(C(=S)N2CCN(C)CC2)cc1,14µM*,-4%,?,3%,13µM*,-2%,13µM*,4.5µM*
COC(=O)c1cc(-c2ccc(C)o2)nc2ccccc12,11µM*,5%,79µM*,10%,15µM*,-16%,?,?
Cc1ccc(S(=O)(=O)n2cc(CO)c3ccccc32)cc1,·,·,-14%,·,-8%,·,·,·
CCOC(=O)C1=CCN(S(=O)(=O)c2ccccc2)C1c1ccc(Cl)cc1 (stereo not given),·,·,·,·,-3%,·,·,·
NC(=S)N/N=C/c1ccc(-c2cc(Cl)ccc2Cl)o1,-24%,?,-20%,0%,-18%,?,·,·
CC(C)(C)c1cc(C(=S)N2CCN(CCO)CC2)cc(C(C)(C)C)c1O,3.2µM*,6%,40µM*,-8%,9.5µM*,-9%,3.5µM*,7.9µM*
Cc1ccc(NC(=O)CSCc2cc(=O)n3ccsc3n2)cc1,6%,·,2%,·,-3%,·,·,·
C=CCOC(=O)C(C(C)=O)C(NC(=O)OC)c1ccco1 (stereo not given),26%,-15%[11.6 µM],·,-2%[11.6 µM],·,-12%[11.5 µM],·,·
CC(=O)O[C@@H](C)C[N+](C)(C)C,20%,·,-3%,·,·,·,·,·
COc1ccc(C2Cc3ccccc3C(=O)O2)cc1 (stereo not given),9%,-6%,-14%,2%,-3%,-3%,·,·
Cc1nn2c(-c3cccc(NC(=O)c4ccc(Cl)cc4)c3)nnc2c2ccccc12,·,-16%,-4%,-6%,·,-17%,·,·
Cc1ccc([C@H]2C[C@@H](n3cc(COC(=O)c4ccccc4)nn3)[C@H](O)CN2C(=O)C2CCCCC2)cc1,·,·,·,·,-17%,·,·,·
CC(C)c1ccc(C2CC(=O)N3CN(Cc4ccco4)CSC3=C2C#N)cc1 (stereo not given),2.2µM*,-24%,40µM*,?,27µM*,22µM*,0.14µM*,0.45µM*
Fc1cccc(Cc2c(-c3ccco3)nc3ccc(Cl)cn23)c1,·,·,·,·,24µM*,·,-28%,?
N#CC1=C2SCN(Cc3ccccc3)CN2C(=O)CC1c1ccc2c(c1)OCO2 (stereo not given),1.8µM*,-23%,50µM*,?,19µM*,20µM*,?,?
CN(C)c1ccc(/C=C/c2ccc3ccccc3[n+]2C)cc1,-22%,0.5µM*[fluorescent],20%,11%,11%,0.56µM*,?,2%
Cc1cc(-c2ccc(S(=O)(=O)NCc3ccccc3Cl)s2)on1,·,-28%,-5%,?,·,-3%,·,·
CC(C)N(C(=O)c1nn(C)c2c1CSc1ccccc1-2)C1CCCCC1,-3%,·,-6%,·,-10%,·,·,·
CC(=O)N(c1nnc(-c2cccc(C)c2)s1)C1CCCC1,5%,·,4%,·,-2%,·,·,·
COc1cc(/C=C/C=C2/CC/C(=C/C=C/c3ccc(O)c(OC)c3)C2=O)ccc1O,·,·,?,·,7%,·,·,·
COc1ccc(N2CCN(C(=O)Oc3ccc([N+](=O)[O-])cc3)CC2)cc1,·,·,·,·,-11%,·,·,·
Cc1nnc(N2CCN(c3ccccc3)CC2)[nH]c1=O,15%,9%,-18%,5%,3µM*,-7%,3%,-3%
SMILES,Sfp inh,Tau fluor counter,VDR inh,Tau FP inhib,PLK1 PBD inh,Tau fibril ThT,TbPYK inh,TbPYK orthogonal
O=S(=O)(NCCC1=CCCCC1)c1cccc(S(=O)(=O)N2CCOCC2)c1,14%,-25%,-27%,-8%,2.7µM*,-3%,0%,-6%
O=C1c2ccccc2C(=O)c2c1cccc2-n1nnc2ccccc21,3%,-11%,5%,8%,-4%,-2%,·,·
COc1ccc2c(c1)C(=O)[C@H](OC(=O)NCc1ccc3c(c1)OCO3)[C@@H](c1ccc(OC)c(Br)c1)O2,5%,-15%,3%,-6%,·,-3%,·,·
Oc1ccc2c(c1)OCC1(O)Cc3cc(O)c(O)cc3C21 (stereo not given),i,?,79µM*,?,?,22µM*,2.2µM*,3.2µM*
Oc1c(Cl)cc(Cl)cc1C=Nc1ccc(Br)cc1,9%,-8%,2%,-4%,-18%,?,·,·
CC[C@H](C)[C@H](NC(=O)[C@H](C)NC(=O)[C@@H](N)C(C)C)C(=O)N[C@H](C(=O)N[C@H](C(=O)N[C@@H](CC(C)C)C(=O)N[C@H](C(=O)N[C@@H](CCCCN)C(=O)O)C(C)C)C(C)C)[C@@H](C)O,-2%,·,3%,·,·,·,·,·
CC(=O)N1CCCC(c2cc(C(=O)Nc3ccccc3)no2)C1 (stereo not given),·,·,·,·,-4%,·,·,·
Cc1c(NC(=O)Nc2ccc(Br)cc2F)sc2nc3n(c(=O)c12)CCC(C)CC3 (stereo not given),·,-24%,17%,8%,·,2%,·,·
Cc1cc(C)c(S(=O)(=O)/N=C2/C=C(Sc3ncn[nH]3)C(=O)c3ccccc32)cc1C,1µM*,4%,?,-1%,0.84µM*,3%,1.4µM*,2.5µM*
Cn1c(=O)c2c(nc(SCC(=O)O)n2Cc2cc3c(cc2Cl)OCO3)n(C)c1=O,56µM*,-9%,-5%,-10%,-6%,-13%,2µM*,4µM*
COc1cc(N2C(=O)C=CC2=O)c(OC)cc1Cl,3.5µM*,0%,28µM*,-3%,3µM*,?,4.5µM*,7.1µM*
Fc1ccc(N=c2ssnc2Cl)c(F)c1,14µM*,-15%,35µM*,?,1.7µM*,14µM*,28µM*,32µM*
CCN(CC)c1ccc(C(=C2C=CC(=[N+](CC)CC)C=C2)c2ccc(S(=O)(=O)O)cc2S(=O)(=O)[O-])cc1,·,·,57%,·,-13%,·,16µM*,2%

# Compound activity as filed in PubChem.
